M1 antagonist = M1 muscarinic receptor (rat) antagonism; P08482; CHO-M1 cells, Fluo-4 calcium, ACh EC80 antagonist mode; stronger effect = lower value; B-score at 10 µM; actives 3.4% (n = 64,000); AID 628;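 active = calcium fluorescence response, raw or row-and-column corrected B-score, differing from the plate sample mean either way at a set confidence level, mostly lower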
Target sequence (P08482 whole entry, looked up): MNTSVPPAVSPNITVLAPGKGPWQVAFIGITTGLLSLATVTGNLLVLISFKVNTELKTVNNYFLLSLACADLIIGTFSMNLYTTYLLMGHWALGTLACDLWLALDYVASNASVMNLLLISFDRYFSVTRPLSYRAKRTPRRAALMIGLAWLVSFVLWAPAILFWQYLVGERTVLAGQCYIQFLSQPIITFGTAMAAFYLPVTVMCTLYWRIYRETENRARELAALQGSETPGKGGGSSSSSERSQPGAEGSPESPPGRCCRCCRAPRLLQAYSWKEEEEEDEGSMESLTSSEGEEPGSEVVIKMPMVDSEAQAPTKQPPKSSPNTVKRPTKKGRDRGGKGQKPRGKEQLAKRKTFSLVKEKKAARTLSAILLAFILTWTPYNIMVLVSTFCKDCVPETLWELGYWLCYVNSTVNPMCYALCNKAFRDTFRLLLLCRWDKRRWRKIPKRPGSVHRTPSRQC
M1 agonist = agonists of M1 muscarinic receptor; CHO-M1 cells, Fluo-4 calcium fluorescence, agonist mode; stronger effect = higher value; B-score at 10 µM; actives 3% (n = 64,000); AID 626;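 active = fluorescence rise, raw or as B-score row- and column-corrected plate score, outside the 99.7% band of its plate's samples, either direction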
Cdc25B block = human M-phase inducer phosphatase 2 inhibition. actives 0.1% (n = 65,000). P30305. recombinant Cdc25B, OMFP fluorescence Ex485/Em525. inhibition, %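 (compounds tested at 10 µM final in the well)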; in the data active = inhibition above about 50%
MKP-1 inh = blocks human MKP-1 phosphatase activity. P28562. recombinant MKP-1, OMFP hydrolysis fluorescence. inhibition, %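 (compounds tested at a single concentration somewhere between 10 and 100 µM)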. actives 0.15% (n = 65,000);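 active = inhibition above about 50%, limit read from the data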;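 also: 0% = DMSO max control wells and 100% = wells with enzyme stopped by NaOH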
Hsp90 block = displaces geldanamycin probe from tumor Hsp90; P07900; NCI-N417 lysate Hsp90, Cy3B-geldanamycin FP displacement; inhibition, % at 30 µM; actives 0.35% (n = 64,000);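 active = inhibition above 50%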;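 also: 0% = tracer plus lysate wells and 100% = tracer alone without lysate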
MMP13 inh = blocks human MMP13 activity | AID 570 | MMP-13 fTHP FRET cleavage, Mca fluorescence | inhibition, % at 4 µM | actives 0.07% (n = 65,000);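 active = inhibition above the mean of compound-free control plate wells plus 3 SD, cut at about 14% in these data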;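 also: 0% = DMSO wells and 100% = wells with reference MMP-13 inhibitor after basal subtraction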
M1 antag confirm = M1 muscarinic receptor (rat) antagonism, confirmed. shares compounds with M1 antagonist. CHO-M1 cells, Fluo-4 calcium, ACh EC80 antagonism; stronger effect = lower value. calcium response (max-min fluorescence) at 10 µM. actives 43% (n = 1,700). AID 677;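 active = calcium response below the same-plate mean of wells given acetylcholine alone at its 80%-effect dose, minus 3 SD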;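 also: raw fluorescence intensity difference in arbitrary instrument units and not normalized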
mGluR4 antag = selectivity test for M1 antagonists: human mGluR4 receptor. shares compounds with M1 antagonist. CHO-mGluR4 calcium flux, Fluo-4 fluorescence, glutamate EC80; stronger effect = lower value. fluorescence response (max-min) at 10 µM. actives 0.9% (n = 1,700);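 active = fluorescence response below the plate's average for near-maximal glutamate wells, less 3 SD of those wells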;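 also: raw unnormalized fluorescence span taken in the window right after glutamate addition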
The depositor's hits bear a star. An excerpt weighted towards active compounds, which were near 6.1% of everything screened.

CN(CCCn1c(=S)[nH]c2ncccc2c1=O)Cc1ccccc1 was read as M1 antagonist -3.3*, M1 agonist -1.1, Cdc25B block 1, MKP-1 inh -5, Hsp90 block 0, MMP13 inh -7, M1 antag confirm 471 and mGluR4 antag 221.
Screening COc1ccc(C2/C(=C(\O)c3ccc4c(c3)OCCO4)C(=O)C(=O)N2CCCN(C)C)c(OC)c1 (configuration not stated) returned M1 antagonist 0.029, M1 agonist -0.35, Cdc25B block 6, MKP-1 inh -17, Hsp90 block -2 and MMP13 inh -1.
For Cc1cc(C)c2c(n1)nn1c(NCCCN3CCOCC3)cc(C)nc21 the results were M1 antagonist 0.072, M1 agonist 0.61, Cdc25B block 21, MKP-1 inh 14, Hsp90 block 0 and MMP13 inh -204.
Screening Cn1c(=Nc2ccc(N3CCOCC3)cc2)ccc2ccccc21 returned M1 antagonist -10*, M1 agonist 0.32, Cdc25B block -11, MKP-1 inh 7, Hsp90 block -1, MMP13 inh -1, M1 antag confirm 289* and mGluR4 antag 197.
For O=C(c1ccc(S(=O)(=O)N2CCCCC2)cc1)N1CCCc2ccccc21 the results were M1 antagonist 0.9, M1 agonist 0.0017, Cdc25B block -4, MKP-1 inh 1, Hsp90 block -2 and MMP13 inh -3.
O=C1CC(NCc2ccc3c(c2)OCO3)C(=O)N1Cc1ccc2c(c1)OCO2 (configuration not stated) was read as M1 antagonist 0.55, M1 agonist -0.34, Cdc25B block 23, MKP-1 inh -11, Hsp90 block -3 and MMP13 inh 3.
Cc1nnc(N(Cc2ccco2)C(=O)c2cccc(C#N)c2)s1 was read as M1 antagonist -0.028, M1 agonist -0.024, Cdc25B block -4, MKP-1 inh 0, Hsp90 block -1 and MMP13 inh -1.
`CCN1CCN(Cc2ccc(NC(=O)CC3Oc4ccc(C)cc4NC3=O)cc2)CC1` (configuration not stated) gave M1 antagonist -3.9*, M1 agonist -0.37, Cdc25B block -11, MKP-1 inh 13, Hsp90 block 2, MMP13 inh -6, M1 antag confirm 335* and mGluR4 antag 221.
`Cc1oc2c(c1C(=O)NCc1cc(C(=O)O)co1)CCCC2` gave M1 antagonist 0.12, M1 agonist -0.19, Cdc25B block 7, MKP-1 inh 17, Hsp90 block -7 and MMP13 inh -2.
CC1=NC(Nc2nc(C)c3ccccc3n2)=NC(C)(C)C1 was read as M1 antagonist -9.6*, M1 agonist -0.17, Cdc25B block -8, MKP-1 inh 2, Hsp90 block 1, MMP13 inh -3, M1 antag confirm 224* and mGluR4 antag 212.
COCC(COCCCNC(=O)Nc1ccc(Br)cc1)OC (configuration not stated) was read as M1 antagonist -1.6*, M1 agonist -0.34, Cdc25B block -9, MKP-1 inh -7, Hsp90 block 0, MMP13 inh -6, M1 antag confirm 553 and mGluR4 antag 214.
For Cc1cccc(Cn2c(Sc3nc(C)cs3)nc3c2c(=O)[nH]c(=O)n3C)c1 the results were M1 antagonist -7.1*, M1 agonist -0.64, Cdc25B block -4, MKP-1 inh -10, Hsp90 block -5, MMP13 inh 1, M1 antag confirm 524* and mGluR4 antag 276.
Screening CN1C(=O)N2CN(C3CCCCC3)CN3C(=O)N(C)C1C23 (configuration not stated) returned M1 antagonist 1.1, M1 agonist -0.69, Cdc25B block -3 and MKP-1 inh 2.
CCOc1ccc(-c2nnc3ccc(SCc4ccc(C(=O)OC)o4)nn23)cc1 was read as M1 antagonist -4*, M1 agonist 0.046, Cdc25B block 1, MKP-1 inh 32, Hsp90 block 1, MMP13 inh -9, M1 antag confirm 520* and mGluR4 antag 227.
For COc1ccc(CCC(=O)Nc2nc3c(s2)CN(C)CC3)cc1OC the results were M1 antagonist -0.21, M1 agonist -0.2, Cdc25B block 2, MKP-1 inh 16, Hsp90 block 0 and MMP13 inh -11.
For O=C(CN1CCCC1)NCC12CC3CC(CC(C3)C1)C2 the results were M1 antagonist -0.13, M1 agonist 0.58, Cdc25B block -25, MKP-1 inh -29, Hsp90 block -3 and MMP13 inh 2.
Screening N#CC(c1nc2ccccc2nc1N1CCCC1)S(=O)(=O)c1cccs1 (configuration not stated) returned M1 antagonist 0.69, M1 agonist 0.35, Cdc25B block 0, MKP-1 inh -30, Hsp90 block -4 and MMP13 inh -7.
O=C(NCc1ccccc1)NC1(C(=O)N2CCN(c3ccccc3)CC2)CCCCC1 was read as M1 antagonist 0.15, M1 agonist -0.37, Cdc25B block -2, MKP-1 inh -18, Hsp90 block -1 and MMP13 inh -3.
Screening CC(=O)NC1(c2ccccc2)CCN(c2nc(C)cc(C)n2)CC1 returned M1 antagonist 0.45, M1 agonist -1.1, Cdc25B block -12, MKP-1 inh 1, Hsp90 block -4 and MMP13 inh -14.
`COc1ccc(-c2ccc(SCC(=O)NCc3ccco3)nn2)cc1` gave M1 antagonist -13*, M1 agonist 0.039, Cdc25B block 15, MKP-1 inh 6, Hsp90 block 2, MMP13 inh 1, M1 antag confirm 584 and mGluR4 antag 211.
Screening O=C(NCc1ccccc1)c1cccc(NC(=O)c2ccco2)c1 returned M1 antagonist -0.23, M1 agonist 0.058 and MMP13 inh 5.
`CCC(c1ccccc1)c1nc(-c2ccccn2)no1` (configuration not stated) gave M1 antagonist -6*, M1 agonist 0.89, Cdc25B block -6, MKP-1 inh 8, Hsp90 block 1, MMP13 inh 3, M1 antag confirm 621 and mGluR4 antag 239.
Screening O=C(COC(=O)c1ccco1)Nc1ccc2c(c1)OCO2 returned M1 antagonist -0.34, M1 agonist 0.89, Cdc25B block -4, MKP-1 inh 8, Hsp90 block -2 and MMP13 inh 4.
For Cc1cc(Cl)ccc1OCC(=O)OC(C)C(=O)N(C)C (configuration not stated) the results were M1 antagonist 0.87, M1 agonist 0.22, Cdc25B block -5, MKP-1 inh -19, Hsp90 block -3 and MMP13 inh 3.

Source: PubChem
